A selection: hits, their analogues and other compounds. The true share with any hit is near 4%.
TWEAK Fn14 block = inhibitors of TWEAK-Fn14 signaling, primary screen, luciferase reporter cells, uHTS | TWEAK-stimulated Fn14 reporter cells, luciferase luminescence, 8 h | inhibition, % at 10 µM | actives 2% (n = 360,000) | AID 1159606, 2016; in the data active means inhibition above about 50%
Peg3 prom inh = Peg3 promoter-driven luciferase inhibitors, primary screen, cell-based, HeLa, luciferase luminescence; actives 1.7% (n = 360,000); inhibition, % at 20 µM; HeLa PEG-Prom luciferase reporter, overnight; AID 588405, 2011;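 active means inhibition of at least 50% at 20 µM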
HIF-2a inh = HIF-2a reporter inhibitors, primary screen, luminescence, 786-0 RCC cells. inhibition, % at 18.8 µM. 786-0 RCC cells HIF-2a reporter, luciferase luminescence, overnight. actives 0.72% (n = 360,000);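 active means inhibition of the luminescence signal of 40% or more relative to plate controls, in a single-dose primary screen at 18.75 µM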
CF NFkB block = inhibitors of PAF-induced NF-kB signaling, primary screen, cell-based, GFP fluorescence, uHTS | KKLEB NF-kB-GFP reporter, GFP fluorescence overnight | inhibition, % at 5 µM | actives 0.86% (n = 360,000);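 active means at least 50% inhibition at 5 µM, scaled per plate between neutral and stimulator controls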;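 further: PAF is a Pseudomonas aeruginosa culture filtrate used as stimulus; plate controls were PAF-stimulated DMSO wells for no effect and unstimulated DMSO wells for full effect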
TROY NFkB inh = inhibitors of TROY-driven NF-kB signaling, primary screen, Q293 LMP1-TROYcd cells, NF-kB luciferase, uHTS | Q293 LMP1-TROYcd NF-kB luciferase reporter, 4 h | inhibition, % at 10 µM | actives 0.98% (n = 360,000) | AID 1347056, 2019;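 active means compounds whose plate-normalised and pattern-corrected inhibition of the luciferase reporter signal at the single screening dose is 50% or more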
KKLEB tox = cytotoxicity in KKLEB CF airway cells, primary screen, cytotoxicity control for CF NF-kB inhibitor project, cell-based, uHTS, fluorescence assay plates; KKLEB CF airway cells viability, ATPlite luminescence, overnight; stronger effect = lower value; cells stimulated with P. aeruginosa culture filtrate; AID 602141, 2011; activity change (cytotoxicity), % at 5 µM; actives 0.36% (n = 360,000);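 active means corrected activity change at or below -50% at 5 µM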
The depositor's hits bear a star; . = no result given.

SMILES	TWEAK Fn14 block	Peg3 prom inh	HIF-2a inh	CF NFkB block	TROY NFkB inh	KKLEB tox
CCOc1ccccc1C(=O)N/N=C/c1ccoc1	-13.3	7.2	16.2	-0.6	8.3	7.1
CCN1CCN(S(=O)(=O)c2ccc(Cl)c(C(=O)N(C)Cc3ccc(Cl)cc3Cl)c2)CC1	21.7	3.4	17.1	10.1	2.9	-4.9
Cc1cc2c(Nc3cccc(O)c3)ncnc2s1	20.8	-32.0	-2.6	40.1	-8.5	-15.4
CN1C[C@@H]2[C@@H]3C(=O)N(C)C(=O)[C@@H]3[C@](Cc3ccccc3)(C1=O)N2C(=O)c1ccc(F)cc1	2.2	-42.2	-19.6	-5.4	-6.9	-7.1
O=C(NCCc1cccs1)c1ccc(Cl)cc1	58.9*	-133.9	-105.7	4.6	3.4	-3.2
Nc1ccccc1SC(CC(=O)c1ccccc1)c1ccc([N+](=O)[O-])cc1 (stereo not given)	10.6	24.7	-155.5	-1.6	-24.8	13.7
CCOC(=O)c1sc2ccccc2c1NC(=O)c1coc2ccccc2c1=O	57.3*	-34.4	-193.4	33.4	30.4	-16.8
C[C@@H]1C[C@H]2[C@@H]3C[C@H](F)C4=CC(=O)C=C[C@]4(C)[C@@]3(Cl)[C@@H](O)C[C@]2(C)[C@H]1C(=O)COC(=O)C(C)(C)C	-12.7	5.9	21.6	69.0*	15.9	4.0
Cc1cccc(NC(=O)c2ccc3c(=O)n4c(nc3c2)CCCCC4)n1	57.1*	-95.0	-94.2	2.2	40.0	-10.5
Cc1ccc2[nH]c(=O)c(CN(CCCN(C)C)C(=S)NCCc3ccccc3)cc2c1	-5.6	56.2*	2.2	3.0	-4.8	1.3
N/C(Cc1ccc(Cl)cc1)=N\OC(=O)c1cccc2ccccc12	1.9	111.4*	-15.7	3.7	-40.2	1.4
O=C(Nc1ccncc1)Nc1ccncc1	10.8	3.4	16.0	0.8	13.7	-3.4
O=S(=O)(c1ccc(Cl)c(Cl)c1)c1snnc1-c1ccccc1	77.8*	72.8*	77.0*	56.3*	51.8*	-44.9
CCCCS(=O)(=O)N1CCCC(C(=O)Nc2ccc(Cl)cn2)C1 (stereo not given)	85.5*	8.8	16.6	-0.5	4.7	3.5
Nc1ccccc1/C=C/c1ccccc1N	-2.6	-305.8	-261.3	-0.1	-22.2	11.1
C[C@@H]1CN([C@H](C)CO)C(=O)c2cc(NS(=O)(=O)c3ccc(F)cc3)ccc2O[C@@H]1CN(C)Cc1ccc(Cl)c(Cl)c1	20.1	52.4*	-14.6	-4.5	33.7	13.2
Nc1nonc1-n1nnc(C(=O)N/N=C/c2cccc(Cl)c2)c1-c1cccs1	50.6*	27.2	-17.4	27.4	6.3	19.0
O=C(COc1cccc(NC(=O)c2cccc([N+](=O)[O-])c2)c1)c1ccc(F)cc1	41.6	27.3	-15.6	2.3	46.3	-10.4
Cc1nnc(NC(=O)CC23CC4CC(CC(C4)C2)C3)s1	16.8	-5.3	-1.5	13.0	-0.8	-3.9
Cc1ccc(C(=O)OCC(=O)NNC(=O)c2cccs2)c(O)c1	-3.5	-12.5	-16.6	-11.2	-7.1	23.0
O=C(NOCc1ccccc1)c1ccc(Cl)cc1Cl	82.5*	3.6	-50.1	0.8	41.9	0.1
O=C(COc1ccc(Cl)cc1)NNC(=O)c1ccccc1C(=O)O	-0.2	8.6	-3.3	2.3	10.8	1.3
Cc1ccc(C(=O)COC(=O)c2ccc3c(c2)C(=O)N(c2cccc4ncccc24)C3=O)cc1	-12.5	101.5*	16.3	12.3	10.2	-11.8
O=C(CN1CCC(n2nnc3cc(C(F)(F)F)ccc32)CC1)Nc1ccc2c(c1)OCCO2	74.5*	-78.6	28.0	-13.9	63.7*	-3.8
C#CCOCCOCCOCCNc1nc(N2CCN(C(=O)CCCCCCCCCCNC(=O)[C@H](CCC(=O)O)n3cc(CCCCCN)nn3)CC2)nc(N2CCN(C(=O)CCCCCCCCCCNC(=O)[C@@H]([C@H](C)O)n3cc(C)nn3)CC2)n1	-22.8	-14.5	6.0	-3.0	-15.1	28.5
SMILES	TWEAK Fn14 block	Peg3 prom inh	HIF-2a inh	CF NFkB block	TROY NFkB inh	KKLEB tox
COc1ccc(C)cc1NC(=O)c1ccccc1NS(=O)(=O)c1ccc(Cl)s1	69.0*	44.6	-2.8	48.2	58.2*	-35.2
CC(C)CN1C(=S)SC(C)(C)C1n1oc(=O)n(-c2ccc(Cl)cc2)c1=O (stereo not given)	4.4	66.5*	3.3	65.4*	-43.1	-56.2*
Cc1cc(S(=O)(=O)Nc2ccc(C(=O)NCC(c3ccco3)N(C)C)cc2)ccc1F (stereo not given)	7.5	13.1	8.3	-13.8	11.8	6.4
Cc1ccc(NC(=O)Cn2c(O)c(N=NC(=O)c3ccncc3)c3ccccc32)cc1	-20.4	19.6	11.0	-1.4	9.5	-6.9
Cc1nn(-c2ccccc2)c(N2CCCC2)c1/C=N/NC(=S)Nc1ccccc1F	25.6	-68.3	-87.0	16.2	64.5*	-4.6
O=C(CCCC(=O)N1CCN(c2ccccc2F)CC1)N1CCN(c2ccccc2F)CC1	30.9	-57.3	-35.1	-1.1	38.9	-1.0
CN(C)c1ccc(N=Nc2ccc(S(N)(=O)=O)cc2)cc1	15.1	-234.9	-246.3	-14.4	-21.3	6.9
Cc1cc(NC(=O)CCC(=O)N(CC(=O)NCC2CCCO2)c2ccc(C(C)C)cc2)no1 (stereo not given)	6.7	-8.3	0.6	5.7	-12.5	3.3
Cc1ccc(-c2cc(N)n[nH]2)cc1	9.5	-0.6	-73.9	9.3	14.9	-3.1
CC(C)C(=O)Nc1nnc(CSCc2ccccc2F)s1	-17.4	-24.8	-37.8	6.2	-15.3	-5.7
CCOC(=O)C1CCN(C(=O)CNC(=O)Cn2c(C)cc3ccccc3c2=O)CC1	2.1	5.2	15.4	1.8	5.9	2.5
O=C(CN1C(=O)NC2(CCc3ccccc32)C1=O)Nc1ccc(Cl)cc1F (stereo not given)	5.9	15.8	18.6	0.8	-7.0	-5.6
O=C(COc1coc(CN2CCc3ccccc3C2)cc1=O)Nc1cccc([N+](=O)[O-])c1	-0.2	-12.1	-29.9	-11.0	-15.9	-4.5
OCCN1CCN(c2cc(C(F)(F)F)nc3c(F)cccc23)CC1	-0.6	14.6	20.9	5.8	0.9	-20.5
COc1ccccc1C(=O)NCc1ccc(-c2nc3ccccc3s2)cc1	75.8*	-19.6	21.9	7.5	45.1	-9.9
Cc1cc(F)ccc1-c1cc(C(=O)NCc2cccc(C(F)(F)F)c2)[nH]n1	-10.4	5.2	-9.3	-29.0	29.8	2.6
O=C(Nc1ccc(OC(F)F)cc1)Nc1cccc(C(F)(F)F)c1	58.6*	-0.5	-19.2	63.1*	46.4	-52.3*
COc1ccc(C(C)=O)cc1CSc1nnc(Nc2ccccc2)s1	70.0*	20.8	11.1	4.4	40.5	13.6

Screens as filed in PubChem.
